Results reported in PubChem BioAssay.
Records with an inconclusive call do not appear. Activity calls are given as the source filed them. Unless noted, the limit is not given here; nearly all actives have AC50 up to about 26 µM.

Test: JHH-DIPG-1 glioma cell viability, MIPE5.0 library, CellTiter-Glo luminescence, qHTS (AID 1347067);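 also: cells exposed to compound for 48 hours before readout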
Conditions: JHH-DIPG-1 glioma viability, CellTiter-Glo ATP luminescence

| SMILES | outcome |
| --- | --- |
| COc1ccc(/C=C/C(=O)Nc2ccccc2C(=O)O)cc1OC | inactive |
| COC(=O)[C@H](c1ccccc1Cl)N1CCc2sccc2C1 | inactive |
| CS(=O)(=O)c1ccc(C2=C(c3ccccc3)C(=O)OC2)cc1 | inactive |
| CN(C)c1nc(N(C)C)nc(N(C)C)n1 | inactive |
| CC1=C(/C=C/C(C)=C/C=C/C(C)=C\C(=O)O)C(C)(C)CCC1 | inactive |
| CCc1ccc(CCOc2ccc(CC3SC(=O)NC3=O)cc2)nc1 (configuration not stated) | inactive |
| CC(C(=O)O)c1ccc(-c2ccccc2)c(F)c1 (configuration not stated) | inactive |
| C[C@H]1COc2c(N3CCN(C)CC3)c(F)cc3c(=O)c(C(=O)O)cn1c23 | inactive |
| Nc1ncnc2c1ncn2[C@@H]1O[C@H](CO)[C@@H](O)[C@@H]1O | inactive |

Test: SU-DIPG-XXV glioma cell viability, MIPE5.0 library, qHTS (AID 1347068; cut-off not given, nearly all actives have IC50 up to about 30 µM)
Conditions: not given

| SMILES | outcome |
| --- | --- |
| COc1ccc(/C=C/C(=O)Nc2ccccc2C(=O)O)cc1OC | inactive |
| COC(=O)[C@H](c1ccccc1Cl)N1CCc2sccc2C1 | inactive |
| CS(=O)(=O)c1ccc(C2=C(c3ccccc3)C(=O)OC2)cc1 | inactive |
| CN(C)c1nc(N(C)C)nc(N(C)C)n1 | inactive |
| CC1=C(/C=C/C(C)=C/C=C/C(C)=C\C(=O)O)C(C)(C)CCC1 | inactive |
| CC(C(=O)O)c1ccc(-c2ccccc2)c(F)c1 (configuration not stated) | inactive |
| C[C@H]1COc2c(N3CCN(C)CC3)c(F)cc3c(=O)c(C(=O)O)cn1c23 | inactive |
| Nc1ncnc2c1ncn2[C@@H]1O[C@H](CO)[C@@H](O)[C@@H]1O | inactive |
